28 compounds from PubChem BioAssay (NCI) can be followed below.

Structures are written as SMILES. Compounds without any hit were thinned out: in the full panel of roughly 83,000, 20% have a hit.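 Treatment: one concentration, 48 hours, 96-well format. Scoring: percent growth, with anything below 10 considered active.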 A number with no mark means an inactive call. Activity calls are given as the source filed them.

The test has as its system MDA-MB-468 breast. The test can be described thus: NCI-60 one-dose screen, 48 h (100 = growth as untreated, 0 = no growth, -100 = all killed). The conditions noted are these: 10 µM unless noted.
`O=C(NC1CCCCC1)c1ccc(Cl)cc1`: the growth was 104%. For `O=C(CN1CCCCCC1)Nc1nc2ccc(NCc3ccc(Cl)cc3)cc2s1` the value was 85.2%; for `O=C(Cn1nnc2ccccc21)Nc1ccc(-c2nc3ccccc3s2)cc1`, -23.8% (active).

Consider `CCCCCCCCCCCCCCCCCC1=NCCN1CCOC1=C(Cl)C(=O)c2ccccc2C1=O`, for which the growth is -50.1% (active). To `CC(=O)N(C)C1CCc2c(sc(NC(=O)c3ccc(C(C)(C)C)cc3)c2C(N)=O)C1` (stereo not drawn) belongs 86.6%. To `c1ccc2c(-c3nc(-c4c[nH]c5ccncc45)cs3)c[nH]c2c1` belongs -9.84% (active); to `O=C(NNc1nc2cc(F)ccc2n2c(CO)ccc12)c1cnccn1`, -14% (active).

Regarding `O=[N+]([O-])c1ccc(-c2ncc(-c3ccc(O)cc3O)[nH]2)cc1`, the growth was 107%. To `c1cn2cc(-c3ccc4cn[nH]c4c3)nc(Nc3ccc(N4CCOCC4)cc3)c2n1` belongs 61.8%; to `C=C/C(C)=C/C[C@]1(C)[C@H](C)[C@@H](OC(=O)CCC)[C@H](O)[C@@]23C(=C[C@H](OC)C[C@@H]12)[C@@H](OC(=O)CCC)O[C@H]3OC(C)=O`, -69% (active).

Consider `CC1(C)OC2COC3(C(=O)O)OC(C)(C)OC3C2O1` (stereo not drawn), for which the growth was 93.6%. To `Cc1[nH]c(C(=O)Nc2ccc(C(=O)N3CCN(c4cc5c(cc4F)c(=O)c(C(=O)O)cn5C4CC4)CC3)cc2OC(C)C)c(Cl)c1Cl` belongs 85.9%; to `Cc1ccc2cnc(N)c(C#Cc3cc(C(=O)Nc4ccc(CN5CCN(C)CC5)c(C(F)(F)F)c4)cnc3C)c2c1`, 15.5%. For `O=c1[nH]c2ccc(Cl)cc2c2ccccc12` the value was 68.1%. Turning to `COc1ccc2occ(C3=C(c4c[nH]c5ccccc45)C(=O)NC3=O)c2c1`, the growth is -2.93% (active). As to `COC(=O)c1cc(-c2ccc(S(C)(=O)=O)cc2)[nH]c1N/N=C/c1c(Cl)cccc1Cl`, the growth was 15.7%. To `CCCc1cc2cc(-n3nc(C)c4c3CC(C)(C)CC4=O)cc(NC3CCSCC3)c2c(=O)[nH]1` belongs 14.3%; to `Clc1ccc2c(OCCCN3CCOCC3)c3oc4ccccc4c3nc2c1`, 21.1%. `NC1=NN=C2N(N)C(=O)c3cnn(-c4ccccc4)c3N2c2nc(-c3ccccc3)cc(-c3ccccc3)c21`: the growth is 110%. For `C=CC(=O)Nc1cccc(Nc2nc(Nc3ccc(N4CCN(C(C)=O)CC4)cc3OC)ncc2C(F)(F)F)c1` the value was -48.8% (active); for `O=C1[C@H]2Cc3c([nH]c4ccccc34)[C@@H](c3ccc(Br)cc3)N2C(=O)CN1C1CCN(CC2CCCCC2)CC1`, -84.6% (active). `OCCN(CCO)C(=S)S`: the growth was 102%. For `COc1ccc(-c2nocc2-c2cccs2)cc1` the value was 97%; for `NS(=O)(=O)c1ccc(Nc2nc(N/N=C/c3ccc(C(F)(F)F)cc3)nc(Nc3ccccc3)n2)cc1`, 34.3%; for `CC(C)=CCC[C@](C)(O)[C@H]1CC[C@]2(C)[C@@H]1CC[C@@H]1[C@@]3(C)C/C(=C/c4ccccc4)C(=O)C(C)(C)[C@@H]3CC[C@]12C`, 94.7%. For `NCCn1cc(-c2nc(-c3c[nH]c4ncccc34)cs2)c2cc(F)ccc21` the value was 64.9%; for `O=C(Nc1ccc(C(=O)/C=C/c2ccc(N3CCOCC3)cc2)cc1)Nc1ccc([N+](=O)[O-])cc1`, 91%; for `CC(C)Sc1nc(NN)c(C#N)c(-c2ccccc2)n1`, 113%.
